Unmarked numbers belong to inactive results. Inconclusive results are not listed. For some assays here: Entries with a potency or affinity are not part of this list. Active and inactive are the calls of the source. Unless noted, how the calls were made is not given here.

The conditions of test [1]: Ebola virus entry assay, green fluorescence channel.
The conditions of test [2]: Ebola virus entry assay, blue channel fluorescence.
For test [3] the following is noted: Ebola virus entry assay, green channel fluorescence.
For test [4] the following is noted: Ebola virus entry assay, reporter ratio channel; Channel type: primary.
The conditions of test [5]: Ebola virus entry assay, blue channel (ratio component).
The nature of test [6]: qHTS assay for measurement of the activity of small molecule inhibitors on Zika virus induced Caspase-3 activity in human iPSC derived neural progenitor cells (hNPCs) (AID 1224857; active means well fitted curve in the direction sought with a large enough effect; an effect the other way counts as inactive or inconclusive; further: % of control where 0% means no effect; nearly all actives have a fitted effect of over 65% in size). Particulars: hNPCs ZIKV-induced caspase-3/7, Caspase-Glo luminescence, 6 h; series mostly up to 45.7 µM. Put shortly:
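Values are percent inhibition of virus-induced caspase-3/7 signal, scaled between uninfected cells and ZIKV-infected cells. Infection used 2 FFU/cell for 6 h after 1 h compound exposure.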

The nature of test [7]: qHTS assay for measurement of the activity of small molecule inhibitors on Zika virus induced Caspase-3 activity in human astrocytoma cells (AID 1224859; active means well fitted curve in the direction sought with a large enough effect; an effect the other way counts as inactive or inconclusive;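 further: plate controls were ZIKV-infected untreated cells for no effect and uninfected cells for full effect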). Particulars: SNB-19 ZIKV-induced caspase-3/7, luminescence, 6 h; series mostly up to 45.7 µM. The procedure, abridged: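 Compound added 1 h pre-infection; ZIKV 2 FFU/cell on SNB-19 cells, 6 h, 37 C/5% CO2. Caspase-Glo 3/7 luminescence; values as % inhibition of ZIKV-induced caspase activity.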
On the technique in general: In qHTS, concentration-response curves come from the screen itself.

Test [8] is described as follows: qHTS assay to identify small molecule inhibitors of chordoma cells - UCH-1 (AID 1259355; active means well fitted curve in the direction sought with a large enough effect; an effect the other way counts as inactive or inconclusive; further: nearly all actives have a fitted effect of over 55% in size; further: potency means the concentration at half of the fitted maximal effect). Particulars: UCH-1 chordoma viability, CellTiter-Glo, 48 h, combination; series mostly up to 46.1 µM. Put shortly:
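Seed 800 cells per well; incubate overnight at 37 C, 5% CO2. Add test compounds (15 concentrations), then the auranofin–topoisomerase-agent combination. Incubate 48hr, add CellTiter-Glo, wait 30min, read luminescence.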

Test [9] in a line: qHTS assay to identify small molecule inhibitors of chordoma cells - UCH-2 (AID 1259356; active means well fitted curve in the direction sought with a large enough effect; an effect the other way counts as inactive or inconclusive; further: on the % scale 0 is the no-effect control and ±100 the full control effect). To be noted: UCH-2 chordoma viability, CellTiter-Glo ATP luminescence, 48 h; series mostly up to 46.1 µM.
For test [10] the following is noted: Ebola virus entry assay, ratio channel.
Wherever efficacy is given: 0% is about no effect.

As to `C[N+]1(C)[C@@H]2CC[C@H]1CC(OC(=O)C(CO)c1ccccc1)C2` (stereo partly specified), the efficacy in test [1] was 19.1%. In addition, the result in test [2], in test [3], in test [4], in test [5] and in test [7] was inactive. The Potency result in [6], in test [8] and in [9] was “inactive” each time.
Consider `Clc1ccc(CO/N=C(\Cn2ccnc2)c2ccc(Cl)cc2Cl)c(Cl)c1`, for which the efficacy in [1] is -155%. Besides, the results for the AC50 in test [2] and in test [4] were 28.2 µM (active) and 31.6 µM (active), respectively. Also, the outcome in [10] and in [7] was inactive. The Potency result in test [6] and in test [9] was “inactive” throughout.
In the case of `NC(=O)OCCCc1ccccc1`, the efficacy in test [1] was 24.7%. For the same molecule, the result in [2], in test [3], in test [4], in test [5] and in [7] was inactive. In addition, the Potency entry in test [6], in test [8] and in test [9] was “inactive” throughout.
`CCCCCCCCC(=O)NCc1ccc(O)c(OC)c1`: the efficacy in test [1] was -29.4%. The call in [2], in test [3], in test [4], in [5] and in test [7] was inactive. Moreover, the Potency result in test [6] and in [9] was “inactive” throughout.
On to `Clc1ccc(CSC(Cn2ccnc2)c2ccc(Cl)cc2Cl)cc1` (stereo unspecified), for which the efficacy in test [1] was -183%. Also, the results for the AC50 in test [2], in test [10] and in [4] were 5.62 µM (active), 4.47 µM (active) and 4.47 µM (active), respectively. In addition, the Potency result in test [6], in [8] and in [9] was “inactive” throughout. In addition, the molecule was classed as inactive in test [7].
Consider `OC[C@@H](O)[C@H](O)[C@H](O)[C@@H](O)CO`, for which the efficacy in test [1] is -17.3%. The call in test [2], in test [3], in test [4] and in test [5] was inactive.
For `NC(=O)CN1CCCC1=O`, the efficacy in test [1] is 23.9%. The call in test [2], in [3], in test [4], in [5] and in [7] was inactive. The Potency result in test [6] and in test [9] was “inactive” each time.
In the case of `ClC1=C(Cl)C2(Cl)C(CBr)CC1(Cl)C2(Cl)Cl` (stereo unspecified), the efficacy in test [1] was -23.9%. The call in test [2], in [4], in test [5] and in test [7] was inactive. Also, the Potency result in test [6], in [8] and in test [9] was “inactive” throughout.
`CC(C)NCC(O)c1ccc(N)c(C#N)c1` (stereo unspecified): the efficacy in test [1] was -19.3%. The molecule was called inactive in test [2], in test [3], in test [4], in test [5] and in test [7]. Further, the Potency entry in test [6], in test [8] and in [9] was “inactive” each time.
In the case of `CC[n+]1c(-c2ccccc2)c2cc(N)ccc2c2ccc(N)cc21`, in [1], the efficacy was 67.8%. In addition, the AC50 (in general, the concentration giving half of the maximal activity seen) in test [2] was 28.2 µM (active); in test [10], 14.1 µM (active); in test [4] it was 14.1 µM (active). In addition, in [8], the Potency was 7.94 µM (active). Besides, in [9], the Potency result was “inactive”.
For the molecule `CN1C(=O)CN=C(c2ccccc2)c2cc([N+](=O)[O-])ccc21`, the efficacy in [1] is 23.9%. In addition, the molecule was called inactive in test [2], in test [3], in test [4], in test [5] and in test [7]. Besides, the Potency result in [6] and in test [9] was “inactive” in each case.
For `CCCCCCCCCCCC[N+](C)(C)CCOc1ccccc1`, the efficacy in test [1] was -194%. The AC50 is 39.8 µM (active) in test [2], 25.1 µM (active) in test [10] and 25.1 µM (active) in [4]. The Potency entry in test [6] and in test [9] was “inactive” in each case. Also, the molecule was classed as inactive in [7].
As for `O=c1n(Cl)c(=O)n(Cl)c(=O)n1Cl`, the efficacy in [1] was -11.8%. For the same molecule, the molecule was called inactive in test [2], in test [3], in [4], in test [5] and in test [7]. Further, the Potency entry in test [6], in test [8] and in test [9] was “inactive” each time.

The values are drawn from PubChem BioAssay (NCATS).
